# This is a sample that favours compounds with a hit; in the whole collection about 9.9% have one here.
# JMJD2E inh = JMJD2E (human) inhibition. B2RXH2. JMJD2E catalytic domain, FDH-coupled NADH fluorescence (FDH is formaldehyde dehydrogenase). Potency, µM (highest dose often 57.1 µM), for the others: top-dose activity change, negative = inhibition, actives largely listed as inhibitors. 230,000 tested, 1.6% active; active means well fitted inhibition curve with a large enough effect, not every such curve was filed as active; inconclusive means small, poorly fitted or top-dose-only effect, or another doubt; inactive means no such curve, though single readings can be large or run the other way;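 further: 0% = wells with enzyme and -100% = buffer wells without enzyme; nearly all actives have a fitted effect of over 50% in size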
# Tau FP inhib = blocks human tau fibril formation measured by polarization. K18 P301L tau heparin fibrillization, Alexa594 FP, 6 h. 280,000 tested, 0.39% active. Potency, µM (titrated, usually from 57.7 µM), without a hit: at the highest dose activity, negative = inhibition, actives largely listed as inhibitors; further: nearly all actives have a fitted effect of over 55% in size
# Target sequence (P10636 561-689 P618L limits assumed): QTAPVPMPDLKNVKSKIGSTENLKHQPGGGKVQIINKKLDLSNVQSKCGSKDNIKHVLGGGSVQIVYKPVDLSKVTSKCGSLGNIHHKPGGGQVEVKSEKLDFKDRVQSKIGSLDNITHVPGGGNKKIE
#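 Steps: dispense K18 P301L tau (15 uM plus 0.24 uM Alexa 594 tracer, final) in pH 7 sodium acetate; add compound; add heparin (20 uM final); incubate 6 hr, 37 C; add ThT (30 uM final); after 1 hr ambient, read FP.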
# HPGD block = inhibitors of human 15-hydroxyprostaglandin dehydrogenase (HPGD); P15428; purified HPGD, NADH fluorescence kinetic, PGE2 substrate; 150,000 tested, 4.3% active; Potency, µM, inactives show top-dose activity change, negative = inhibition, usual class: inhibitors; active means well fitted inhibition curve with a large enough effect, not every such curve was filed as active; inconclusive means small, poorly fitted or top-dose-only effect, or another doubt; inactive means no such curve, though single readings can be large or run the other way
# Target sequence (P15428 whole entry, looked up): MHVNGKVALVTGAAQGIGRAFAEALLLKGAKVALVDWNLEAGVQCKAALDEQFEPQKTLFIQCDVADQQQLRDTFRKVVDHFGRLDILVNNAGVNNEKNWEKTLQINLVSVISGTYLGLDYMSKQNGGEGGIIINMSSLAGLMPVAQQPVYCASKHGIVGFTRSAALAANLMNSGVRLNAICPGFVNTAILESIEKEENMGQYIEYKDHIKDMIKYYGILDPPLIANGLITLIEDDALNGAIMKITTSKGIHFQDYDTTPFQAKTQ
#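 20 nM HPGD preincubated 15 min at room temperature with compound in 50 mM Tris-HCl pH 8, 0.01% Tween 20. Started with 1 mM NAD+ and 30 uM prostaglandin E2; NADH fluorescence (360/450 nm) read 5 times over 30-s intervals, last minus first.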
# ALDH1A1 block = blocks purified human ALDH1A1 activity | P00352 | Purified ALDH1A1, NADH fluorescence, propionaldehyde substrate | Potency, µM (titrated, usually from 75.3 µM), without a hit: at the highest dose activity, negative = inhibition, hits mostly inhibitors | 220,000 tested, 7.3% active; active means well fitted inhibition curve with a large enough effect, not every such curve was filed as active; inconclusive means small, poorly fitted or top-dose-only effect, or another doubt; inactive means no such curve, though single readings can be large or run the other way;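 further: plate controls were no enzyme wells and a reference inhibitor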
# Tau fluor counter = counter-screen for tau fibril formation inhibitors | 280,000 tested, 0.93% active | tau K18 P301L Alexa594 fluorescence, heparin fibrillization | Potency, µM (top dose mostly 57.7 µM), without a hit: at the top dose activity change, negative = decrease; further: nearly all actives have a fitted effect of over 55% in size
#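 Human K18 P301L tau (15 uM unlabeled plus 0.24 uM Alexa 594-labeled, final) in 100 mM sodium acetate pH 7 was mixed with compound and 20 uM heparin and incubated 6 hr at 37 C.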
# Tau fibril ThT = blocks human tau fibril formation measured by thioflavin T | 270,000 tested, 2.1% active | Potency, µM (series often up to 57.4 µM), inactives show top-dose activity, negative = inhibition, most hits filed as inhibitors | recombinant tau K18 P301L (four-repeat tau fragment), heparin-induced fibrillization, ThT fluorescence; further: nearly all actives have a fitted effect of over 55% in size
#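 Aggregation was driven by heparin (20 uM final) acting on recombinant tau […] bearing P301L in 100 mM sodium acetate pH 7; fibrils were detected with Thioflavin T.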
# * hit, by the source's call; ? = inconclusive; / = not tested or not shown; [ ] = dose if it differs, or a comment. Unless noted, the call rests on the fitted dose curve; in most records, active means well fitted curve in the direction sought with a large enough effect; inconclusive means small, poorly fitted or top-dose-only effect, or another doubt; inactive means no such curve, though single readings can be large; an effect the other way counts as inactive or inconclusive. Unless noted, on the % scale 0 is the no-effect control and ±100 the full control effect; potency means the concentration at half of the fitted maximal effect.
SMILES,JMJD2E inh,Tau FP inhib,HPGD block,ALDH1A1 block,Tau fluor counter,Tau fibril ThT
CCN1CCN(c2cc(C)c3cc(NC(=O)/C=C/c4cccc(Cl)c4)ccc3n2)CC1,/,3.0%,/,/,3.55µM*[quencher],3.16µM*
CCN(CC(=O)NCc1ccc(Cl)cc1)C(=O)c1ccc(S(=O)(=O)N(C)C)cc1,-3.0%,2.2%,/,?,-6.3%,-9.1%
CCOc1ccc(-n2c(N)c(C(=O)N3CCN(C)CC3)sc2=S)cc1,-0.6%,-0.8%,/,-11.9%,5.1%,-1.2%
Cc1ccc(CNS(=O)(=O)c2ccc3[nH]c4c(c3c2)CCCC4)cc1,/,?,/,/,?,0.5%
COc1ccc(NC(=O)c2cc3c(s2)CCC3)cc1S(=O)(=O)N1CCOCC1,-2.9%,?,-18.8%,0.562µM*,-29.4%,?
Cc1nn(C)c(Cl)c1C(=O)NCC(=O)NCc1ccccc1,7.4%,-2.4%,/,7.6%,1.8%,6.9%
CCOC(=O)CCc1c(C)nc(SCC(=O)O)c(C#N)c1C,-14.8%,0.6%,-22.4%,25.1µM*,-3.3%,-3.3%
COc1ccc(-c2nnc(Nc3ccc(OC)c(C(=O)N4CCCCC4)c3)c3ccccc23)cc1,-4.3%,1.0%,14.1µM*,?,-0.5%,5.6%
CC(C)C(=O)N(c1ccc(F)cc1)C1C=CS(=O)(=O)C1 (stereo not given),4.6%,-5.2%,/,28.2µM*,-21.8%,?
O=C(O)c1ccccc1SC1CC(=O)N(c2cccc3ccccc23)C1=O (stereo not given),?,6.1%,/,/,-9.8%,/
CCCCc1nc2c(c3c1C[C@H](C)OC3)CN(C(=O)N[C@H](C(=O)OC)C(C)C)CC2,4.7%[11.4 µM],-5.9%[11.6 µM],-1.2%,-1.7%[13.5 µM],-2.2%[11.6 µM],2.2%[11.5 µM]
O=C(CN1CCN(S(=O)(=O)c2cc(Cl)ccc2Cl)CC1)Nc1ccc2c(c1)OCCO2,-1.0%,5.3%,-3.6%,8.91µM*,-29.9%,-14.0%
CC1CCC2C(=O)OC(CO)CN2C1c1ccc(Br)cc1 (stereo not given),/,-2.0%[11.6 µM],/,16.0%[13.5 µM],-6.6%[11.6 µM],-5.9%[11.5 µM]
O=C(CC(c1ccccc1)c1ccccc1O)NCc1ccco1 (stereo not given),-4.9%,-7.0%,15.8µM*,3.5%,-7.4%,-6.9%
CCNc1ccccc(C(=O)/C=C/c2ccc3c(c2)OCO3)c1=O,20µM*,?,17.8µM*,10µM*,?,14.1µM*
Cc1cc(=O)oc2cc(OCC(=O)OCC(=O)Nc3c(C)n(C)n(-c4ccccc4)c3=O)ccc12,?,-4.9%,/,?,-0.7%,-3.1%
CCCCCC(=O)NC(Cc1ccc(OC)c([N+](=O)[O-])c1)C(=O)O (stereo not given),-0.3%,-8.8%,/,12.6µM*,-1.7%,0.1%
CCCCn1c(SCC(=O)OCC)nc2c1c(=O)[nH]c(=O)n2C,3.4%,6.8%,?,12.6µM*,-5.4%,-6.9%
Cc1cc(N=Nc2ccc(C)c(N=Nc3cc(C)c(N)cc3N)c2)c(N)cc1N,?,-4.3%,/,/,15.8µM*[quencher],3.98µM*
Cc1ccc(NC(=O)N2CCN(C)c3ncccc32)cc1C,/,-7.4%,/,/,-6.8%,-2.5%
CCOCC(=O)Nc1cc(Cl)ccc1C,-1.1%,-7.0%,/,-4.0%,-9.4%,-7.4%
O=C(N/N=C/c1c(O)n(Cc2ccccc2)c(=O)c2ccccc12)c1cccnc1,?,3.8%,/,10µM*,?,?
CC(C)(C)c1ccc(OCC(=O)O)c(Cl)c1,/,/,-6.0%,-13.0%[13.5 µM],/,/
Cc1ccnc(NS(=O)(=O)c2ccc(NC(=O)c3cc(-c4ccc(Br)cc4)nc4ccccc34)cc2)n1,?,-11.1%,-13.1%,-7.4%,2.2%,11.6%
O=C(NCCN1CCCCC1)c1ccc2c(c1)OCCO2,-3.6%,-8.4%,8.91µM*,-9.6%,9.5%,13.8%
Cc1ccc(C)c(N2C(=O)c3cc(N4CCOCC4)c([N+](=O)[O-])cc3C2=O)c1,-3.5%,6.6%,-2.5%,-13.3%,-5.0%,-18.0%
O=C(NCc1ccccc1Cl)NCc1ccccc1Cl,-5.5%,-4.2%,/,/,1.8%,-1.1%
COc1ccc2c(c1)CC/C(=C\C=C\c1ccccc1)C2=O,?,-8.3%,-20.6%,28.2µM*,-25.4%,2.51µM*
